Results: PubChem BioAssay (Tox21)
Records with an inconclusive call do not appear. The source made the active and inactive calls. Calls come from the whole dose curve; as a rule, active = well fitted curve in the direction sought with a large enough effect in the repeat runs; inconclusive = weak or mixed curves; inactive = no such curve, though single readings can be large; an effect the other way counts as inactive or inconclusive.

Key:
[1] = target: Cytochrome P450 2D6 (Homo sapiens) (UniProt P10635); assay: Cytochrome P450 Family 2 Subfamily D Member 6 (CYP2D6) small molecule antagonists: luciferase reporter qHTS assay (AID 1671196); note: nearly all actives have a fitted effect of over 50% in size; note: potency is the fitted concentration of half-maximal effect; for activity change, negative = inhibition: series mostly up to about 120 µM
Sequence of Cytochrome P450 2D6 (Homo sapiens) (P10635 whole entry, looked up): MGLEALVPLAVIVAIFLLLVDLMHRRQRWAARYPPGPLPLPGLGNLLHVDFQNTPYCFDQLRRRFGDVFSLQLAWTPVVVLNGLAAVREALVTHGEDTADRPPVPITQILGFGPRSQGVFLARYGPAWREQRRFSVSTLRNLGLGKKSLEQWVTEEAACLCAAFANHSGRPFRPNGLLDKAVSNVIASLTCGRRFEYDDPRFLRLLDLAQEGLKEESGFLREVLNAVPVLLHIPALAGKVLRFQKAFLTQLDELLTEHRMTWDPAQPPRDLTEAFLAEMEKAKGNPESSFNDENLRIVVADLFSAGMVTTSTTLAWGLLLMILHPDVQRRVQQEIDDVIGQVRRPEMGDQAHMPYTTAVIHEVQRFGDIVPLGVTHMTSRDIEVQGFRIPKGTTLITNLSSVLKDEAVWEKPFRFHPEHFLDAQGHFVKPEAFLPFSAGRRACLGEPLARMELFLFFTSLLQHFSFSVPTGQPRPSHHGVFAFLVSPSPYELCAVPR
Procedure, shortened: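 CYP2D6 activity was followed as luminescence from its luciferin product after a 1 h NADPH-driven reaction at room temperature. Enzyme-substrate mix and compound were pre-incubated for 10 min, and the signal was read 20 min after adding detection reagent.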

[2] = target: Cytochrome P450 2C19 (Homo sapiens) (UniProt P33261); assay: Cytochrome P450 Family 2 Subfamily C Member 19 (CYP2C19) small molecule antagonists: luciferase reporter qHTS assay (AID 1671197); note: nearly all actives have a fitted effect of over 65% in size; note: potency is the fitted concentration of half-maximal effect; for activity change, negative = inhibition: series mostly up to about 120 µM
Sequence of Cytochrome P450 2C19 (Homo sapiens) (P33261 whole entry, looked up): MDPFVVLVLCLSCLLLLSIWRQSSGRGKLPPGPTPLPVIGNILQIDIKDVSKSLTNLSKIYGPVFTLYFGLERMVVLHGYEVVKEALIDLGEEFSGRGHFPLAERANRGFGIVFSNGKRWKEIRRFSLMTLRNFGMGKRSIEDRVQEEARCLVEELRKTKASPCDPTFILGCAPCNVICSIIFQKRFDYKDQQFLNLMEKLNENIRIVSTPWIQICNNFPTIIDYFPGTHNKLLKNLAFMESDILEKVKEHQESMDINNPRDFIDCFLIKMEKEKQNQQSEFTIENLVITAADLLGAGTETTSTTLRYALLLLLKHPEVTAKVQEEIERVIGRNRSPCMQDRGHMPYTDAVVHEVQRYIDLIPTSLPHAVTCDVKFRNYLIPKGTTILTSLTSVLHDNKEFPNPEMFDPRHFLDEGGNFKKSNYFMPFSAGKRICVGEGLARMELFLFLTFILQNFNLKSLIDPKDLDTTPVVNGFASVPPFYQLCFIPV
Procedure, shortened: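 Enzyme-substrate mix with proluciferin substrate (P450-Glo CYP2C19 system) preincubated with compounds 10 min at room temperature; NADPH regeneration solution added, 37C for 1 h; detection reagent stops reaction, luminescence read after 20 min. Ketoconazole positive control.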

[3] = target: Cytochrome P450 2C9 (Homo sapiens) (UniProt P11712); assay: Cytochrome P450 Family 2 Subfamily C Member 9 (CYP2C9) small molecule antagonists: luciferase reporter qHTS assay (AID 1671198); note: nearly all actives have a fitted effect of over 50% in size; note: potency is the fitted concentration of half-maximal effect; for activity change, negative = inhibition: series mostly up to about 120 µM
Sequence of Cytochrome P450 2C9 (Homo sapiens) (P11712 whole entry, looked up): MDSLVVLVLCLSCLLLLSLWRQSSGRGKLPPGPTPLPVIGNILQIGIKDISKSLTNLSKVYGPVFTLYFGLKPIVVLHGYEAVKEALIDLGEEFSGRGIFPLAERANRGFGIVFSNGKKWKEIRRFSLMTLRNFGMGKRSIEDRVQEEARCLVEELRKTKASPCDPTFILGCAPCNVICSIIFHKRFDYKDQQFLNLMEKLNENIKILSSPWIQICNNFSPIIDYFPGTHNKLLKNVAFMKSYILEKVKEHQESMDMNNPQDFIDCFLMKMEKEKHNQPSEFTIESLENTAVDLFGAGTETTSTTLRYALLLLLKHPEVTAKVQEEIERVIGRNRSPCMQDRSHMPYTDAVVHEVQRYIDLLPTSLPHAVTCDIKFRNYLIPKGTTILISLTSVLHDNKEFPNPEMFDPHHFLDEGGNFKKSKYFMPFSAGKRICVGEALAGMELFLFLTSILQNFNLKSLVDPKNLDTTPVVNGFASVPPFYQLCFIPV
Procedure, shortened: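 P450-Glo proluciferin substrate with CYP2C9 enzyme; 10 min RT preincubation, then NADPH regeneration 1 h at 37C; luciferin detection reagent 20 min RT, luminescence in relative luminescence units.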

[4] = target: Voltage-gated inwardly rectifying potassium channel KCNH2 (Homo sapiens) (UniProt Q12809); assay: Human Ether-a-go-go-Related Gene (hERG) channel small molecule antagonists: fluorescence cell-based qHTS assay (AID 1671200);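 note: hERG-expressing U2OS cells given a thallium stimulus after FluxOR II dye loading; series mostly up to about 77 µM; nearly all actives have a fitted effect of over 50% in size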
Sequence of Voltage-gated inwardly rectifying potassium channel KCNH2 (Homo sapiens) (Q12809 whole entry, looked up): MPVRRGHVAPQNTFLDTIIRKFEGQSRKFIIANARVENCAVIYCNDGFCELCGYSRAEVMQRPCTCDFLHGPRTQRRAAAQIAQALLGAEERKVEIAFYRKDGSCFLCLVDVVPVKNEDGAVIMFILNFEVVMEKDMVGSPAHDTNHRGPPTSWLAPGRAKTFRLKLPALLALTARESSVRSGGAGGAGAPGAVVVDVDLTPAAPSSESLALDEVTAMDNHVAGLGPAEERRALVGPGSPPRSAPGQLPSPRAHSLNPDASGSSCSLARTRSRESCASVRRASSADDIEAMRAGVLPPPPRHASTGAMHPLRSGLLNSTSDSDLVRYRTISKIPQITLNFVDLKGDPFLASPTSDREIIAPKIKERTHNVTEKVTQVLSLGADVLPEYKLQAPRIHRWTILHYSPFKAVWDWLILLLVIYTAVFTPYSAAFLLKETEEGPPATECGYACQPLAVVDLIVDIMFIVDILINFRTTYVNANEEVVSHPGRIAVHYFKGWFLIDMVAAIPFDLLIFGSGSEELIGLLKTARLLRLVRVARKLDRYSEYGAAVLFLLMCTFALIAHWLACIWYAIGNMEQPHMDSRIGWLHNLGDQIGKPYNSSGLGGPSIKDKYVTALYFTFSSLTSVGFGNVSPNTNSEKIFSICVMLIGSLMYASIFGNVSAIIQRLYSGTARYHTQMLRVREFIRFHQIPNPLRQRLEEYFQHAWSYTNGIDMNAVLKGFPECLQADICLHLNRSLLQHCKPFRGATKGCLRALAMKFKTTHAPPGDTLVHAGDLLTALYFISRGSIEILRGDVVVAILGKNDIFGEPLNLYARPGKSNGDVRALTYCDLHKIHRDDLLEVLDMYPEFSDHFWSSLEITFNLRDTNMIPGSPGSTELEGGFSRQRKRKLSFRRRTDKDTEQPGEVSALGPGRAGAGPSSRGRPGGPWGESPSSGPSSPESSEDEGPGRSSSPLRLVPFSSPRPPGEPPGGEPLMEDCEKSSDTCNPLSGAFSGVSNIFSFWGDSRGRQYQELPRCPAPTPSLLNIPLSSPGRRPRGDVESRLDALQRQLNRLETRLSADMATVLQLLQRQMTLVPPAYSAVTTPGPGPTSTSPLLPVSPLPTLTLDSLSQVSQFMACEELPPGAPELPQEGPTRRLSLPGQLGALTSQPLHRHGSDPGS
Procedure, shortened: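 Cell line hERG-U2OS; dye FluxOR II, 1 h RT dark; Tl+ stimulus; ex 480/em 540 nm, read each second for 2 min.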

[5] = target: Cytochrome P450 3A4 (Homo sapiens) (UniProt P08684); assay: Cytochrome P450 Family 3 Subfamily A Member 4 (CYP3A4) small molecule antagonists: luciferase reporter qHTS assay (AID 1671201); note: nearly all actives have a fitted effect of over 50% in size; note: potency is the fitted concentration of half-maximal effect; for activity change, negative = inhibition: series mostly up to about 120 µM
Sequence of Cytochrome P450 3A4 (Homo sapiens) (P08684 whole entry, looked up): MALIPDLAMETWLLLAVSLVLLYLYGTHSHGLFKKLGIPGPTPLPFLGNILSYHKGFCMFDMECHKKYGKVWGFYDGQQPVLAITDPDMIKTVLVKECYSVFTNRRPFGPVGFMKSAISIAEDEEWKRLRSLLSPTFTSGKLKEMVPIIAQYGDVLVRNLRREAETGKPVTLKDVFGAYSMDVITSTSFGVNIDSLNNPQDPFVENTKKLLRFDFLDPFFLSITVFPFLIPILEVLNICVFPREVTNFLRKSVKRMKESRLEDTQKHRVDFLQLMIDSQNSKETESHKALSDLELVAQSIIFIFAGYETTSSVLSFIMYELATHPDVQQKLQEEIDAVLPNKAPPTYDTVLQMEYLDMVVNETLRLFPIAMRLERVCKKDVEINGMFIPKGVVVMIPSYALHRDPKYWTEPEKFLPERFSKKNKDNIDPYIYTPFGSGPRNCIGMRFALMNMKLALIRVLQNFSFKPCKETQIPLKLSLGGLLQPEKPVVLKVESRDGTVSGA
Procedure, shortened: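 Room-temperature assay throughout: 10 min compound–enzyme/substrate preincubation, 1 h reaction after NADPH regeneration solution, 20 min detection. Luciferin formed from proluciferin substrate is quantified by luminescence.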

[6] = target: Cytochrome P450 1A2 (Homo sapiens) (UniProt P05177); assay: Cytochrome P450 Family 1 Subfamily A Member 2 (CYP1A2) small molecule antagonists: luciferase reporter qHTS assay (AID 1671199); note: nearly all actives have a fitted effect of over 50% in size; note: potency is the fitted concentration of half-maximal effect; for activity change, negative = inhibition: series mostly up to about 120 µM
Sequence of Cytochrome P450 1A2 (Homo sapiens) (P05177 whole entry, looked up): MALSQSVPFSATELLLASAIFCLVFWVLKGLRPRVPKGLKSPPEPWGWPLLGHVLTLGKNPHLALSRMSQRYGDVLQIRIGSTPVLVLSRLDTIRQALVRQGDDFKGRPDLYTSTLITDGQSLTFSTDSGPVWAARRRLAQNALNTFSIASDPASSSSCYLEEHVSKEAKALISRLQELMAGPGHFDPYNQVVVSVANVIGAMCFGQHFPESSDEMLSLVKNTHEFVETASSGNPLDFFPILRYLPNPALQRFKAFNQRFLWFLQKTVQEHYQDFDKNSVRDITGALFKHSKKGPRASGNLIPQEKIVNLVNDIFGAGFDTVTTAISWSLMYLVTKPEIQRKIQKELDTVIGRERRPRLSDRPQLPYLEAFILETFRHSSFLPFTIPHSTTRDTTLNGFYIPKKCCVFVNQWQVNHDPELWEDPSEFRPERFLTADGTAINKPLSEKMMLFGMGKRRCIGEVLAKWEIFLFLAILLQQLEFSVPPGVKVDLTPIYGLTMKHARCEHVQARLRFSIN
Procedure, shortened: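 Luminescence from luciferin formed by CYP1A2 from a proluciferin substrate, read 20 min after detection reagent. Compound was pre-incubated 10 min with enzyme-substrate, and reaction started with NADPH regeneration solution for 1 h at room temperature; furafylline control.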
% is set by controls: 0 for no effect and ±100 for the full control effect.

COc1cc2c(cc1OC)[C@@H]1CC(=O)[C@@H](CC(C)C)CN1CC2
inactive: Potency [4]
active: Potency [1] 12.3 µM | Potency [2] 7.76 µM | Potency [3] 11 µM

O=C(CCNNC(=O)c1ccncc1)NCc1ccccc1
inactive: Potency [4]
active: Potency [1] 15.5 µM | Potency [2] 11 µM | Potency [3] 4.9 µM

O=C(O)CCSSCCC(=O)O
inactive: Potency [1] | Potency [2] | Potency [3] | Potency [4] | Potency [5]

CCOC(=O)[C@H](CCc1ccccc1)N[C@@H](C)C(=O)N1C(=O)N(C)C[C@H]1C(=O)O
inactive: Potency [1] | Potency [2] | Potency [3] | Potency [4] | Potency [5]

C=C1CC/C=C(\C)CC[C@@H]2[C@@H]1CC2(C)C
inactive: Potency [1] | Potency [2] | Potency [3] | Potency [4] | Potency [5]

Cc1cccc(C)c1OCC(C)N (configuration not stated)
inactive: Potency [2] | Potency [4] | Potency [5]
active: Potency [1] 13.8 µM

C=Cc1ccccn1
inactive: Potency [1] | Potency [3] | Potency [6] | Potency [4] | Potency [5]

O=C1c2ccccc2C(=O)C1c1ccccc1
inactive: Potency [1] | Potency [3] | Potency [6] | Potency [4] | Potency [5]

NCCS
inactive: Potency [1] | Potency [2] | Potency [6] | Potency [4] | Potency [5]

Cc1ccccc1C(=O)Nc1ccc(C(=O)N2CCCC(N(C)C)c3ccccc32)cc1 (configuration not stated)
inactive: Potency [1] | Potency [2] | Potency [4]

CCCOC(=O)C(C)O (configuration not stated)
active: Potency [6] 40.8 µM
inactive: Potency [1] | Potency [3] | Potency [4] | Potency [5]

CC(=O)/C=C/C1C(C)=CCC(C)C1(C)C (configuration not stated)
inactive: Potency [1] | Potency [4]
active: Potency [2] 10 µM | Potency [5] 25.2 µM

CC[C@H](C)C(=O)O[C@H]1C[C@H](O)C=C2C=C[C@H](C)[C@H](CC[C@@H](O)C[C@@H](O)CC(=O)O)[C@H]21
inactive: Potency [1] | Potency [2] | Potency [4] | Potency [5]

COC(=O)C1CC(=O)C(C(=O)OC)CC1=O (configuration not stated)
inactive: activity change, negative = inhibition [1] -3.24% [at 10.5 µM] | activity change, negative = inhibition [3] -7.95% [at 10.5 µM] | activity change, negative = inhibition [4] 0.39% [at 6.97 µM] | activity change, negative = inhibition [5] 9.87% [at 10.5 µM]

CO[C@@H]1[C@@H](OC(N)=O)[C@@H](O)[C@H](Oc2ccc3c(O)c(NC(=O)c4ccc(O)c(CC=C(C)C)c4)c(=O)oc3c2C)OC1(C)C
active: Potency [3] 11 µM
inactive: Potency [1] | Potency [6] | Potency [4] | Potency [5]
